# About 79,000 compounds went through this panel and 15% of them were active in at least one assay; those are over-represented in the sample as a whole. Values without a mark were called inactive. Activity calls are given as the source filed them. Rule as the data show it: active = growth inhibition above about 70%; inactive = the rest.
# Key:
# [1] = NCI Yeast Anticancer Drug Screen. Data for the rad50 strain (AID 155);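 also: 0% = growth of vehicle-only cultures of the same strain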; settings: S. cerevisiae rad50 strain growth inhibition, active compounds read high
# Procedure, shortened: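 A DNA repair-deficient yeast mutant serves as the test organism; compound-induced growth inhibition is calculated against vehicle-treated cells.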
# [2] = NCI Yeast Anticancer Drug Screen. Data for the mec2-1 strain (AID 157); settings: S. cerevisiae mec2-1 strain, active compounds read high
# Procedure, shortened: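 Strain: mec2-1 (DNA repair/cell cycle alteration). Compound exposure, then growth measured; inhibition expressed relative to vehicle.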
# [3] = NCI Yeast Anticancer Drug Screen. Data for the sgs1 mgt1 strain (AID 161);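 also: 0% = growth of cultures given vehicle only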; settings: S. cerevisiae sgs1 mgt1 strain, active compounds read high
# Procedure, shortened: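 Mutant yeast exposed to compound; growth scored against vehicle-only wells.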
# [4] = NCI Yeast Anticancer Drug Screen. Data for the cln2 rad14 strain (AID 165);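 also: 0% = growth equal to vehicle treated cultures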; settings: S. cerevisiae cln2 rad14 strain, active compounds read high
# Procedure, shortened: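 Compounds are applied to the cln2 rad14 yeast strain, and growth is then compared with that of vehicle-treated cultures to give inhibition.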
# [5] = NCI Yeast Anticancer Drug Screen. Data for the bub3 strain (AID 167); settings: S. cerevisiae bub3 mutant strain, active compounds read high
# Procedure, shortened: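 Inhibition values come from growth of compound-treated mutant yeast normalised to vehicle-treated controls.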
# [6] = NCI Yeast Anticancer Drug Screen. Data for the mlh1 rad18 strain (AID 175); settings: S. cerevisiae mlh1 rad18 strain growth inhibition, active compounds read high
# Procedure, shortened: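 Read-out is yeast growth inhibition, calculated against vehicle-only controls. The compound was applied to a strain engineered with DNA damage repair alterations.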
# [7] = at 5.0 µM (retest, dose inferred, filed as 0.5)
# [8] = at 50.0 µM (retest, dose inferred, filed as 5.0)
SMILES,"growth inhibition [1, 7]","growth inhibition [1, 8]",growth inhibition ([1]; at 50.0 µM),"growth inhibition [2, 7]","growth inhibition [2, 8]",growth inhibition ([2]; at 50.0 µM),"growth inhibition [3, 7]","growth inhibition [3, 8]",growth inhibition ([3]; at 50.0 µM),"growth inhibition [4, 7]","growth inhibition [4, 8]",growth inhibition ([4]; at 50.0 µM),"growth inhibition [5, 7]","growth inhibition [5, 8]",growth inhibition ([5]; at 50.0 µM),"growth inhibition [6, 7]","growth inhibition [6, 8]",growth inhibition ([6]; at 50.0 µM)
O=C(c1cccnc1)N(C1CCCCC1)C1CCCCC1,3%,4%,2.25%,-2%,8%,-6.85%,2%,6%,3.4%,1%,9%,11.8%,1%,12%,0.35%,-10%,6%,-2.25%
O=c1c2ccccc2nc(-c2ccccc2)n1NC(=S)Nc1ccc(Cl)cc1[N+](=O)[O-],-3%,17%,23.1%,-7%,10%,-1.6%,4%,15%,40.6%,8%,14%,-29.4%,-5%,29%,71.4% (active),2%,10%,25.8%
O=C(n1c2ccccc2c2n[nH]c(=S)nc21)C(F)(F)F,1%,-6%,82.7% (active),0%,-2%,39.1%,-3%,-2%,83.5% (active),-2%,-2%,25.3%,3%,-1%,52.8%,-5%,0%,89.3% (active)
CN(C)CCNC(=O)c1cccc2ccc(-c3ccc(-c4ccccc4)cc3)nc12,4%,99% (active),99.2% (active),-1%,98% (active),99.6% (active),-1%,99% (active),99.2% (active),1%,99% (active),98.5% (active),-41%,99% (active),99.1% (active),0%,99% (active),99.4% (active)
O=c1c(Cl)nsnc1Cl,100% (active),100% (active),99.6% (active),100% (active),100% (active),99.7% (active),100% (active),100% (active),99.6% (active),99% (active),100% (active),98% (active),100% (active),100% (active),99.7% (active),99% (active),100% (active),99.4% (active)
CC(=O)Nc1ccc(C(=O)C(C)Br)cc1 (configuration not stated),38%,99% (active),62.8%,28%,99% (active),81.8% (active),43%,99% (active),80.5% (active),24%,98% (active),23.6%,30%,99% (active),66.1%,40%,99% (active),-30.8%
Cc1nc(C(N)=S)sc1/C(CC(=O)C(=O)Nc1cccc2ccc(O)cc12)=N\NC(=O)c1ccncc1,25%,31%,21.8%,16%,18%,7.5%,9%,28%,-4.85%,14%,33%,-10.8%,32%,29%,13.1%,14%,35%,16.4%
O=C1C(=O)C(CCCO)(CCCO)CCCCCCCCC1(CCCO)CCCO,-9%,-3%,31.4%,5%,-11%,-35.1%,5%,8%,0%,6%,19%,63.8%,13%,-7%,-6.5%,-8%,0%,-5.95%
O=C(Nc1ccccc1)C(F)(F)C(F)(F)C(F)(F)F,6%,2%,12.6%,-1%,-24%,12.7%,17%,14%,-0.35%,5%,5%,26.1%,15%,27%,-1%,5%,28%,11.6%

# Source: PubChem BioAssay (NCI)
